This passage reports inhibition results from PubChem BioAssay AID624125 (The Scripps Research Institute Molecular Screening Center, 2012).

Values joined by “and” are separate entries in the source; they are usually repeats but may differ in a detail not shown here. Equal values may be shown once. The campaign covered roughly 360,000 compounds. About 2,600 (0.72%) were called active.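 Rule for the calls: active = inhibition above its plate's cutoff, the mean inhibition of sample wells plus 3 SD (cut at about 27% in these data); inactive = the rest.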 For the sample, actives were picked, then their nearest neighbours and some compounds at random. The source holds several records for some structures; these can differ, active in one and inactive in another.

Chain of Muscarinic acetylcholine receptor M4 (Homo sapiens) (P08173 whole entry, looked up): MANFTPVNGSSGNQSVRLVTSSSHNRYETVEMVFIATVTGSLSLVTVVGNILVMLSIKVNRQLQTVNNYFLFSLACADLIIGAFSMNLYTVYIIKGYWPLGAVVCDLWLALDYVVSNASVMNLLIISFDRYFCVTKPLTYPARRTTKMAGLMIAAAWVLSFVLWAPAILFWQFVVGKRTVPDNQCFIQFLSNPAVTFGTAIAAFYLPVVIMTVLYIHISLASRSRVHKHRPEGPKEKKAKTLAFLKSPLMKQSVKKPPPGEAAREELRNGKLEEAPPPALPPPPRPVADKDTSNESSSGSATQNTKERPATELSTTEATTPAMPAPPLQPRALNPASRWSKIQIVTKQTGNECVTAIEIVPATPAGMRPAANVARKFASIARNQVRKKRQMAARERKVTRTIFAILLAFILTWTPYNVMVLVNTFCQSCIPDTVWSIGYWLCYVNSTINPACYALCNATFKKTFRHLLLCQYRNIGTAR

The experiment addresses Muscarinic acetylcholine receptor M4 (Homo sapiens) (UniProt P08173). Briefly: CHRM4 blockers of acetylcholine calcium response – CHO cells, Fluo-8 calcium fluorescence, primary screen (AID 624125).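 Note: 0% = acetylcholine EC80 with DMSO and 100% = DMSO without agonist.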 The note with it: CHO-hM4 cells, ACh EC80, Fluo-8 calcium fluorescence; at 3 µM; stronger effect = higher value.
As to `CN1CCC[C@@H]1CCO[C@](C)(c1ccccc1)c1ccc(Cl)cc1`, the inhibition was 97.7% (active). With `CC(C)Nc1nnc(SC(C)C(=O)N(C)C2CCCCC2)s1` (centres undefined) the figure was 3.18% (inactive). On to `Cc1cccc(-n2c(O)c(C=Nc3ccccc3N)c(=O)[nH]c2=O)c1`, for which the inhibition was 4.12% (inactive). Consider `O=C(c1cc(COc2c(F)cccc2F)on1)N1CCSCC1`, for which the inhibition is 8.34% (inactive). With `CCOC(=O)[C@]12CCCC=C1N(CCC1=CCCCC1)C(=O)[C@H](CC(=O)NCCCOC)C2` the figure was -3.81% (inactive); with `CCN(CC)P(=O)(C(NC(=O)OC)C(F)(F)C(F)(F)C(F)(F)C(F)F)N(CC)CC` (centres undefined), 2.64% (inactive). Take `Cc1ccc(NC(=O)C(C)OC(=O)C2CC3CCCC(C2)C3=O)cc1S(=O)(=O)N1CCOCC1` (centres undefined): the inhibition is -3.85% (inactive).

As for `NC1=NC(=O)S/C1=C\c1ccc(O)cc1`, the inhibition is 0.37% (inactive).

With `CC(C(=O)Nc1ccc(S(=O)(=O)N2CCCC2)cc1)N(C)Cc1ccc(F)cc1` (centres undefined), the inhibition is -3.14% (inactive).

Take `COCCn1c(C)cc(C(=O)CN2c3cccc4cccc(c34)S2(=O)=O)c1C`: the inhibition was -7.15% (inactive). With `C=CCn1c(SCC(=O)NCc2ccccc2)nnc1-c1cc(Br)ccc1O` the figure was 10.6% (inactive); with `OCC1(CCc2ccccc2)CCN(Cc2ccc3nsnc3c2)CC1`, 8.32% (inactive). To `CN(CC#CCC(c1ccccc1)c1ccccc1)C(C)(C)C` belongs 78.5% (active). To `Cc1ccc2c(c1)N(CC(=O)N(Cc1ccccn1)Cc1ccco1)C(=O)C(C(C)C)O2` (centres undefined) belongs -6.51% (inactive); to `Cc1ccc(-c2ccc(=O)n(Cc3ccc(F)cc3Cl)n2)cc1`, 0.63% (inactive). Take `C=CC1=C(C(=O)O)N2C(=O)[C@@H](NC(=O)/C(=N\OCC(=O)O)c3csc(N)n3)[C@H]2SC1`: the inhibition is -25.2% (inactive). Consider `CN(C(=O)CSc1nnc(-c2ccc(C(C)(C)C)cc2)n1C)C1CCS(=O)(=O)C1` (centres undefined), for which the inhibition was 0.43% (inactive). `COc1cc(-c2noc(C3CCCN(S(=O)(=O)c4cccc(Cl)c4)C3)n2)cc(OC)c1OC` (centres undefined): the inhibition was 30.5% (active). For the compound `Cc1ccccc1C(OCC(O)CN1CCCCC1CCO)c1ccccc1` (centres undefined), the inhibition was 8.86% (inactive). As to `COC(=O)c1cc(N2CCNCC2)nc2ccccc12`, the inhibition is 6.45% (inactive).

As to `O=C(c1cccs1)C1C(c2ccc(Br)cc2)NC(=S)NC1(O)C(F)(F)F` (centres undefined), the inhibition is 77.3% (active). On to `Cc1cc(C)cc(C(=O)N(CCc2ccccc2)C2=CC3CCC(C2)N3C)c1` (centres undefined), for which the inhibition is 2.44% (inactive). As for `COc1cccc(/C=N/Nc2cc(C)nc(-c3ccccc3O)n2)c1O`, the inhibition is 28.3% (active).

As for `CCCCN1C(=O)/C(=C2/C=CC=CN2C)SC1=S`, the inhibition was 28.7% (active). In the case of `CC(C)(C)Nc1c(-c2cccs2)nc2ccccn12`, the inhibition was 6.54% (inactive). With `CCc1cc(C(c2ccccc2OC)N2CCOCC2)c(NC(=O)c2ccccc2)s1` (centres undefined) the figure was -6.12% (inactive); with `CCN(CC)CCNCC(=O)Nc1ccc(Oc2ccccc2)cc1`, -0.82% (inactive).

Regarding `Cc1coc2c1c(C)cc1oc(=O)c(CC(=O)NCC(=O)N[C@H](C(=O)O)C(C)C)c(C)c12`, the inhibition is 12.9% (inactive). To `Cc1nc(N)c(Br)c(C)c1Br` belongs -2.18% (inactive); to `CC(C)c1ccc(-c2noc(C3CCCN(S(C)(=O)=O)C3)n2)cc1` (centres undefined), -17.6% (inactive); to `CC(OC(=O)c1ccc(NS(=O)(=O)c2ccc3[nH]c(=O)[nH]c3c2)cc1)C(=O)Nc1cccc(Cl)c1Cl` (centres undefined), 5.91% (inactive). `CCOc1ccc(NS(=O)(=O)c2ccc(C(=O)NC3CCN(Cc4ccccc4)CC3)cc2)cc1`: the inhibition is 6.63% (inactive). With `CCCCN(C)c1ccc([N+](=O)[O-])cc1` the figure was 12.1% (inactive); with `Cc1cc(NS(=O)(=O)c2ccc(NC(=S)NC(=O)c3ccc(F)cc3Cl)cc2)no1`, 9.04% (inactive). Consider `COc1cccc2sc3cc(NCC[C@@H]4CCCN4C)ccc3c(=O)c12`, for which the inhibition is -7.94% (inactive).

Consider `Cc1cccc(CSc2nnc(C)c(=O)n2N)c1`, for which the inhibition was -5.35% (inactive).

Turning to `CN1CCN(S(=O)(=O)c2cccc(C(=O)N3CCc4ccccc43)c2)CC1`, the inhibition is 3.72% (inactive).

With `CC(C)CCN1C(=O)c2ccc(C(=O)Nc3cccc(S(N)(=O)=O)c3)cc2C1=O`, the inhibition is 4.89% (inactive).

As for `Cc1ccc(CN2CCN(Cc3ccc4ncccc4c3)CC2CCO)cc1` (centres undefined), the inhibition is -9.31% (inactive). Turning to `CCCS(=O)(=O)Nc1ccc(-c2cn3c(n2)SCC3)cc1`, the inhibition is 4.45% (inactive). Regarding `COc1ccc(S(=O)(=O)/N=C2\C=C(NS(=O)(=O)c3ccccc3)C(=O)c3ccccc32)cc1`, the inhibition was 27.9% (active). To `C#CCNC(=O)C1=C[C@@H](c2ccccc2)[C@H](CCCO)[C@@H](OCC)O1` belongs 12.4% (inactive); to `Cc1ccc(C)c(N2CCN(C(=O)CCCCCn3c(=S)[nH]c4ccc(N5CCOCC5)cc4c3=O)CC2)c1`, 33.6% (active). Turning to `CCn1ccnc1CN(C)Cc1nc(-c2ccc3c(c2)OCO3)no1`, the inhibition is 1.6% (inactive). With `CC12CN(Cc3ccccc3)CC(C)(CN(Cc3ccccc3)C1)C2=NO` the figure was 31.4% (active); with `Cc1nn(CC(=O)NCC2CCCO2)c(=O)c2cc3ccccc3n12` (centres undefined), -2.94% (inactive).

Turning to `CC(C)C(NS(=O)(=O)c1cccs1)C(=O)Nc1nc(C(C)(C)C)cs1` (centres undefined), the inhibition was -1.31% (inactive). As for `CCN1CCN(CC(=O)c2cc(OC)c(OC)c(OC)c2)CC1`, the inhibition was 3.39% (inactive).

Take `Cc1ccc2[nH]cc(CCCN3C(=O)c4ccccc4C3=O)c2c1`: the inhibition is -6.81% (inactive).

As for `Nc1scc[n+]1Cc1cccc2cccnc12`, the inhibition is -7.43% (inactive). To `O=C(CNS(=O)(=O)c1ccc(Br)s1)N1CCN(C(=O)c2ccco2)CC1` belongs -1.1% (inactive). With `N=c1c2c3c(sc2nc2n1CCCCC2)CCCC3` the figure was 46.3% (active). In the case of `COc1ccc(OCC(=O)Nc2cc(C)c(Cl)cc2OC)c([N+](=O)[O-])c1`, the inhibition was -4.9% (inactive). With `COC(=O)[C@]12CCCCC=C1N(Cc1ccccc1)C(=O)[C@H](CC(=O)NCc1ccc(C)o1)C2` the figure was -11.9% (inactive); with `O=C1C(=O)N(CCCO)C(c2ccccc2)/C1=C(\O)c1ccc(Br)cc1` (centres undefined), 3.51% (inactive); with `O=C(CN1CCCCCC1)N1c2ccccc2Sc2ccc(C(F)(F)F)cc21`, 98% (active). In the case of `Cc1ccc(S(=O)(=O)N2CCOCC2)cc1C(=O)NC(=S)N(Cc1ccccc1)C(C)C`, the inhibition is 0.9% (inactive). As for `CCn1c(CNC(=O)c2cc(OC)c(OC)c(OC)c2)cc2cc(C)ccc21`, the inhibition is 28.2% (active). To `Nc1c(C(=O)Nc2ccc3c(c2)OCCO3)nnn1Cc1ccccc1` belongs 1.65% (inactive); to `CSc1nc2nc(-c3cccc(C(F)(F)F)c3)ccn2n1`, -1.52% (inactive); to `O=C(NCC(c1cccs1)N1CCOCC1)c1cc(Cl)ccc1[N+](=O)[O-]` (centres undefined), -29.6% (inactive). For `CN1/C(=C\C=C2\N=C(c3ccc(F)cc3)OC2=O)C(C)(C)c2ccccc21`, the inhibition is 50.7% (active). Regarding `O=C(N/N=C/c1sc(N2CCCCC2)nc1-c1cccs1)c1cccnc1`, the inhibition was -11.5% (inactive).

With `CCCCCCCCCCOC(=O)Cn1c(COc2cccc(OC)c2)[n+](C)c2ccccc21`, the inhibition was 36% (active). Regarding `OC(c1ccccc1)(c1ccccc1)C1CCN(CCCOc2ccccc2)CC1`, the inhibition is 91.6% (active). To `COC(=O)c1ccc2nc(-c3cccc(Br)c3)c(Cc3ccc(OC)cc3C)n2c1` belongs 1.2% (inactive). With `O=C1c2ccccc2C(=O)N1CCC(c1ccccc1)c1ccco1` (centres undefined), the inhibition is 35.6% (active). To `O=c1[nH]c(=O)n(Cc2ccco2)c2c1C(C(F)(F)F)(C(F)(F)F)N=C(c1ccco1)N2` belongs 4% (inactive); to `CCCCCCCCn1c2c(c(=N)c3c1CCC3)CCCC2`, 36.8% (active). As to `C=CC1=C(C(=O)O)N2C(=O)[C@@H](NC(=O)/C(=N/OCC(=O)O)c3csc(N)n3)[C@H]2SC1`, the inhibition was -12.2% (inactive). To `CO/N=C(\C(=O)N[C@@H]1C(=O)N2C(C(=O)O)=C(COC(C)=O)CS[C@H]12)c1csc(N)n1` (stereo in doubt) belongs -6.4% (inactive) and 79.2% (active) and 82.7% (active); to `O=C(CNS(=O)(=O)c1ccc(Br)s1)NCc1ccc2c(c1)OCO2`, 1.5% (inactive); to `CCOC(=O)CSc1nnc(NC(=O)C2CC(=O)N(c3ccc(F)cc3)C2)s1` (centres undefined), 5.76% (inactive). Take `COc1cccc2c1OCC(CN1CCN(C3CCCCC3)C(CCO)C1)=C2` (centres undefined): the inhibition was 26.6% (active).

For `O=C(CN1CCCCC1)N1c2ccccc2Sc2ccc(C(F)(F)F)cc21`, the inhibition is 97.5% (active). With `Cc1c(CN2CCCC(C(=O)c3cccc(Cl)c3)C2)c(=O)n(-c2ccccc2)n1C` (centres undefined) the figure was 7.63% (inactive); with `COc1ccc(C(=O)OCC(=O)NCCCc2ccccc2)cc1OC`, 2.28% (inactive); with `C/C(=N\N1CCN(Cc2ccc(C)cc2)CC1)c1ccco1`, 1.69% (inactive). With `COc1ccc(S(=O)(=O)N2CCN(c3cnccn3)CC2)cc1` the figure was 5.44% (inactive); with `CCOC(=O)C1=CC[C@@H](c2ccccc2)N(S(=O)(=O)c2ccc(C)cc2)[C@H]1c1ccc(CC)cc1`, -16.5% (inactive).

Consider `CC(C)c1cc(C(=O)N/N=C/c2ccoc2)c(O)c(C(C)C)c1`, for which the inhibition is 5.01% (inactive). On to `Cc1cc(CN(C)C(=O)c2cc(COc3ccc(C)c(C)c3)on2)n[nH]1`, for which the inhibition was -2.16% (inactive).

For `Cc1cccc(C)c1Nc1nnc(SCC(=O)NCCCN2CCCC2=O)s1`, the inhibition is -0.57% (inactive).

As for `Cc1cccc(C)c1NC(=O)C(c1cccc2ccccc12)n1c(=O)c(-c2ccco2)nc2ccccc21` (centres undefined), the inhibition was -2.98% (inactive).

On to `CCN(CC(=O)Nc1ccccc1OC)C(=O)CC1CC2CCC1C2` (centres undefined), for which the inhibition is 0.94% (inactive). Consider `CCS(=O)(=O)c1ccc2c(c1)N(S(=O)(=O)c1ccccc1)CC(C(=O)O)O2` (centres undefined), for which the inhibition was 0.74% (inactive). With `COc1ccc2[nH]c3c(C)c4cc[n+](C)cc4c(C)c3c2c1` the figure was 1.89% (inactive); with `COc1ccc(N2CCN(C(=O)c3cn(C)c4ccc(S(=O)(=O)N5CCOCC5)cc4c3=O)CC2)cc1`, -12.4% (inactive); with `CCc1ccccc1NC(=O)NCCN1CCCCC1`, 4.05% (inactive).

Usually inhibition stands for the drop in the measured response relative to a control, in per cent.
